Assay results from PubChem BioAssay (NCI).
About 83,000 compounds went through this panel and 20% of them were active in at least one assay; those are over-represented in the sample as a whole.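 Single-concentration screen, 48 h exposure, 96-well plates. Endpoint: percent growth. Below 10 = active.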 Unmarked numbers belong to inactive results. The source made the active and inactive calls.

test system: KM12 colon; assay: NCI-60 one-dose screen, 48 h (100 = growth as untreated, 0 = no growth, -100 = all killed); conditions: 10 µM unless noted

Question: CC(C)=CCC[C@@H](C)[C@H]1CC[C@@]2(C)C3=C(CC[C@]12C)[C@@]1(C)CC[C@H](O)C(C)(C)[C@@H]1CC3 was tested. Which growth did it give?
Answer: 109%

Question: CCN(CC)CCN1CNC(=S)NC1 was tested. Which growth did it give?
Answer: 98.7%

Question: For OC(CCN1CCCCC1)(c1ccccc1)c1ccccc1, which growth is on record?
Answer: 113%

Question: For C#CC(O)c1ccccc1 (configuration not stated), which growth is on record?
Answer: 107%

Question: How did the growth turn out when CCNc1ncnc2[nH]ncc12 was run?
Answer: 103%

Question: For Nc1ccc(F)c(Cl)c1F, which growth is on record?
Answer: 108%

Question: Which growth does the source give for Clc1ccc(-c2noc(/C=C\c3ccccc3)n2)cc1 here?
Answer: 100%

Question: For COC1OC(COC(C)=O)C(OC(C)=O)C(OC(C)=O)C1OC(C)=O (configuration not stated), which growth is on record?
Answer: 106%

Question: How did the growth turn out when Cc1c(Cl)cccc1N=C=S was run?
Answer: 108%

Question: CCOc1ccc2c(c1)c(C)cc(C)[n+]2CC was tested. Which growth did it give?
Answer: 17.6%

Question: Cc1cccnc1NC1OC(=O)c2ccccc21 (configuration not stated) was tested. Which growth did it give?
Answer: 105%

Question: With NS(=O)(=O)c1cc(=O)[nH]c(=O)[nH]1 as the compound, how does the growth read?
Answer: 104%

Question: With COc1ccc2c(ccc[n+]2C)c1 as the compound, how does the growth read?
Answer: 90.6%

Question: With CN1CCCN(C(c2ccccc2)c2ccc(Cl)cc2)CC1 (configuration not stated) as the compound, how does the growth read?
Answer: 101%

Question: Clc1cccc(Cl)c1C1CSc2ccccc2N=C1c1ccccc1 (configuration not stated) was tested. Which growth did it give?
Answer: 44.1%

Question: With O=C(O)CSCC(=O)Nc1cc(C(F)(F)F)ccc1Cl as the compound, how does the growth read?
Answer: 105%

Question: For CC(=O)O[C@H]1CC[C@]2(C)C3=C(C(=O)C[C@H]2C1(C)C)[C@]1(C)CC[C@H]([C@H](C)CCC(=O)O)[C@@]1(C)CC3=O, which growth is on record?
Answer: 106%

Question: Which growth does the source give for C=COC(=O)C(C)(C)C here?
Answer: 107%

Question: Which growth does the source give for COc1cc(-c2ccc(NC(=O)CC(C)=O)c(OC)c2)ccc1NC(=O)CC(C)=O here?
Answer: 106%

Question: With CCCCCCCCCCCCCCCCCC(=O)NCCNC(=O)CCCCCCCCCCCCCCCCC as the compound, how does the growth read?
Answer: 96.4%

Question: Which growth does the source give for CCOc1ccc(C(=O)O)cc1 here?
Answer: 112%

Question: With CCNCC(C)(C)O as the compound, how does the growth read?
Answer: 113%

Question: For Cc1ccc(S(=O)(=O)NC(=O)NCCSSCCNC(=O)NS(=O)(=O)c2ccc(C)cc2)cc1, which growth is on record?
Answer: 113%

Question: O=C(O)Cc1ccc(Cl)cc1 was tested. Which growth did it give?
Answer: 113%

Question: Which growth does the source give for ClCC(Cl)[C@@H]1CC2C=CC1C2 (some centres not stated) here?
Answer: 115%

Question: How did the growth turn out when CCOC(OCC)C(=O)c1ccccc1 was run?
Answer: 99.4%

Question: O=C(CCl)Nc1ccccc1SCc1cc(Cl)cc2c1OCOC2 was tested. Which growth did it give?
Answer: 96.8%

Question: COc1cccc(C(=O)NNC(=O)c2cccc3ccccc23)c1 was tested. Which growth did it give?
Answer: 115%

Question: Which growth does the source give for CC(C)N(CCCC#N)C(C)C here?
Answer: 105%

Question: For O=C(c1cccc(C(=O)c2ccc3c4c(cccc24)C(=O)N(c2ccccc2)C3=O)c1)c1ccc2c3c(cccc13)C(=O)N(c1ccccc1)C2=O, which growth is on record?
Answer: 98.2%

Question: Which growth does the source give for CC(c1ccccc1)N1C(=O)CSC1=S (configuration not stated) here?
Answer: -38.3% (active)

Question: How did the growth turn out when O=C(OCc1ccccc1)n1nnc2ccccc21 was run?
Answer: 107%

Question: For Nc1ncc([N+](=O)[O-])cn1, which growth is on record?
Answer: 101%

Question: How did the growth turn out when O=C(O)C1CSC(c2ccccc2)N1 (configuration not stated) was run?
Answer: 101%

Question: With Cc1ccc(O)c(N)c1 as the compound, how does the growth read?
Answer: 110%

Question: For CN(C)c1ccc(O)c2c1CC1CC3C(N(C)C)C(=O)C(C(N)=O)=C(O)C3(O)C(=O)C1=C2O (configuration not stated), which growth is on record?
Answer: 50%

Question: How did the growth turn out when Nc1c(O)c(S(=O)(=O)O)c(O)c2c1C(=O)c1ccccc1C2=O was run?
Answer: 5.95% (active)
